Compound activity (PubChem BioAssay)
This is a sample that favours compounds with a hit; in the whole collection about 3.6% have one here.
D1 potentiator = Potentiators of Human D1 Dopamine Receptor: qHTS | D(1A) dopamine receptor (Homo sapiens), P21728 | HEK293 TREx D1 cells, calcium flux, dopamine EC20 potentiation | potentiation, % at 10 µM | 360,000 compounds, 0.036% hits | AID 504651, 2011; in the data active = potentiation above about 30%; note: 0% is about no effect
Target sequence (P21728 whole entry, looked up): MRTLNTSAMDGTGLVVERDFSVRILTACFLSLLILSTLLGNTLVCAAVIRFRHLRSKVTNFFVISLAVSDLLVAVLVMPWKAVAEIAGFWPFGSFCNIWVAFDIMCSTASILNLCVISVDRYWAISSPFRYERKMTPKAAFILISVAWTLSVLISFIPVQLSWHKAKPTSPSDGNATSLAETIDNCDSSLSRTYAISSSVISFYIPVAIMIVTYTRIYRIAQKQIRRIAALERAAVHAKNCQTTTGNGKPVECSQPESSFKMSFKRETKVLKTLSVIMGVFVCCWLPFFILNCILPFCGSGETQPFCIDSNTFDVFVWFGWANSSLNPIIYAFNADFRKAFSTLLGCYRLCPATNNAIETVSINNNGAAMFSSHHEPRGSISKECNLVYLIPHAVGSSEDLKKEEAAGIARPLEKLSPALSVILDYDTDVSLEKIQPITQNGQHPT
D1 antag = Antagonist of Human D 1 Dopamine Receptor: qHTS. 360,000 compounds, 3.2% hits. D(1A) dopamine receptor (Homo sapiens), P21728. activity change, negative = inhibition, % at 10 µM. HEK293 TREx D1 cells, calcium flux, dopamine EC80; hits give low values; in the data active = activity change below about -30%; note: % is set by controls: 0 for no effect and ±100 for the full control effect
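Allosteric or orthosteric antagonism assessed as attenuation of the calcium response to EC80 dopamine, added 180 s after compound, in induced HEK293 Trex D1 cells loaded with no-wash calcium dye.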
D1 ag = Allosteric Agonists of the Human D1 Dopamine Receptor: qHTS. AID 504660, 2011. D(1A) dopamine receptor (Homo sapiens), P21728. HEK293 T-REx D1 cells, calcium flux, agonist mode. activation, % at 2 µM. 360,000 compounds, 1% hits; note: 0% is about no effect
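Tetracycline-induced HEK293 TREx D1 cells, force-coupled to calcium signalling, were dye-loaded with a no-wash calcium kit. Compound was pin-added after a 10 s baseline. Fluorescence was read kinetically at 1 cycle/s for 180 s, with calcium rises flagged as agonism.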
TRHR enhancer = qHTS for Small Molecule Agonists and Allosteric Enhancers of Human TRH Receptor: Primary Screen for Enhancers | TRHR cells, fluo-8 calcium fluorescence, EC20 TRH enhancement | enhancement, % at 2 µM | 360,000 compounds, 0.66% hits | AID 493056, 2011; in the data active = enhancement above about 30%; note: 0% is about no effect
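TRHR-expressing cells loaded with fluo-8 calcium dye were read kinetically (ex 480/em 530) during compound addition, then stimulated with an EC20 of TRH (10 nM final). Enhancement of the Gq-mediated intracellular calcium response was scored.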
TRHR ag = qHTS for Small Molecule Agonists and Allosteric Enhancers of Human TRH Receptor: Primary Screen for Agonists; TRHR cells, calcium flux fluo-8, FDSS agonist mode; activation, % at 2 µM; 360,000 compounds, 0.18% hits; AID 493084, 2011; note: 0% is about no effect
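Read-out: compound-evoked intracellular calcium rise in TRHR cells, fluo-8 dye, kinetic FDSS fluorescence at 1 s/cycle following a 10-cycle baseline. Cells cultured overnight before dye loading (30 min–1.5 h, RT).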
LDHA inh = qHTS assay for inhibitors of human lactate dehydrogenase; L-lactate dehydrogenase A chain (Homo sapiens), P00338; purified LDHA, NADH/diaphorase-resazurin fluorescence; hits give low values; activity change, % (values are at about 110 or 230 µM); 480,000 compounds, 0.15% hits; in the data active = activity change below about -30%;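 note: plate controls were DMSO wells for no effect and wells without enzyme for full effect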
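Resorufin fluorescence (ex540/em590), read at 0 and 20 min after diaphorase/resazurin addition, reports the NADH left after a 5 min room-temperature reaction of 2 nM human LDH5 with 0.06 mM NADH and 0.2 mM pyruvate.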
An asterisk follows results filed as active; x = no result shown; ! = not confirmed by another sample. Cut-off read from the data, not from the text of the source, unless noted: active = activation above about 30%; inactive = the rest.

SMILES	D1 potentiator	D1 antag	D1 ag	TRHR enhancer	TRHR ag	LDHA inh
COc1cc(CNCCNC(=O)c2nonc2N)ccc1OCc1ccc(Cl)cc1	-4	-22	69*	2	2	-7
CS(=O)(=O)N1CCC(NC(=O)c2ccccc2C(=O)c2ccccc2)CC1	x	x	x	x	x	-1
CCN1/C(=C/C=C/C=C/C=C/c2sc3ccccc3[n+]2CC)Sc2ccccc21	2	0	0	32*	1	-8
Cc1nn(CCC(=O)NCc2ccc(N(C)C)cc2)c(=O)c2nn(-c3ccccc3)c(C)c12	5	-31*!	0	-3	0	-12
Cc1ccc(CN(C)C(=O)c2ccc(S(C)=O)cc2)cc1 (stereo unspecified)	x	x	x	x	x	-1
O=S(Cc1ccccc1)Cc1cccc(C(F)(F)F)c1 (stereo unspecified)	x	x	x	x	x	-6
O=C(CCCCC(=O)NNC(=S)NC1CC1)NNC(=S)NC1CC1	x	x	x	x	x	-2
COc1ccc(S(=O)(=O)Oc2ccc3ccc(=O)oc3c2)cc1OC	x	x	x	x	x	9
COc1cc(/C=C(/C#N)C(=O)NCCCc2ccccc2)ccc1OCC(=O)O	-2	-5	1	2	0	-34*
COc1cc(OC)c(C2=CCN(C(=O)COc3ccc(Cl)cc3C)CC2)c(OC)c1	x	x	x	x	x	-16
CCCCCCCOc1ccc(C=Nc2ccc(CCCC)cc2)c(O)c1	x	x	x	x	x	0
CC(C)(C)OC(=O)NCC12C=CC(O1)C1C(=O)N(Cc3ccccc3)C(=O)C12 (stereo unspecified)	4	-33*	18	1	0	-11
O=C(NC1CCCC1)c1cc(-c2cccs2)on1	2	-42*	2	0	0	-39*!
CC(C)NC(=O)CCCc1c[nH]c2ccccc12	-5	-13	3	33*	0	-10
O=C(CCC(=O)N1CCN(c2ccccc2F)CC1)N1CCN(c2ccccc2)CC1	-3	-61*	9	11	0	-10
Cc1[nH]nc(SCC(=O)NCc2ccc(F)cc2)c1[N+](=O)[O-]	-6	-40*	-1	-8	-1	-1
CC(Sc1nc(CN2CCOCC2)nc2ccccc12)C(=O)Nc1ccc(F)cc1F (stereo unspecified)	x	x	x	x	x	-33*
COCCn1c(SCc2nc(-c3ccccc3C)no2)nc2ccsc2c1=O	x	x	x	x	x	-1
CC(C)c1ccc(C(C)NC(=O)c2cccc(N(C)C)c2)cc1 (stereo unspecified)	x	x	x	x	x	8
COc1ccc(/C=C/C(=O)Nc2ccc(C)cc2)cc1	-2	-65*	1	-6	-1	-3
CCOc1ccc(CN(C)c2ccc(S(=O)(=O)N3CCN(C)CC3)cc2[N+](=O)[O-])cc1OC	-6	-45*	27	-8	3	1
COc1ccc(Br)cc1S(=O)(=O)NCCN1CCOCC1	-5	2	1	4	1	3
CC1CN(C(=O)N2c3ccccc3Sc3ccccc32)CC(C)O1 (stereo unspecified)	-14	-33*	2	2	1	-1
COc1cc(C)ccc1OCC(=O)NCC1CCCO1 (stereo unspecified)	x	x	x	x	x	-6
Cc1ccc(NC(=O)COC(=O)c2cccc(F)c2)cc1S(=O)(=O)N1CCCCC1	x	x	x	x	x	1
CCc1nc(N2CCC3(CC2)OCCO3)c2nnn(Cc3ccccc3)c2n1	2	-11	2	37*	1	0
O=c1c2ccccc2nc(-c2ccco2)n1CCc1ccc(O)cc1	-7	-41*	3	-4	0	-7
